We go through 43 compounds from PubChem BioAssay (Tox21).

Assay [1] in a line: qHTS assay for identifying genotoxic compounds that show differential cytotoxicity against isogenic chicken DT40 cell lines with known DNA damage response pathways - wild type cell line (AID 743012). Note: nearly all actives have a fitted effect of over 60% in size. Note: potency is the fitted concentration of half-maximal effect. In outline:
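Viability of DNA repair-proficient chicken DT40 cells was assessed by CellTiter-Glo luminescence following 40 h compound exposure at 37 C/5% CO2.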
In general terms: qHTS replaces the single test concentration by a dilution series.

The nature of assay [2]: qHTS assay for identifying genotoxic compounds that show differential cytotoxicity against isogenic chicken DT40 cell lines with known DNA damage response pathways - Rev3 mutant cell line (AID 743014). Note: nearly all actives have a fitted effect of over 55% in size. Note: potency is the fitted concentration of half-maximal effect.
Assay [3] is described as follows: qHTS assay for identifying genotoxic compounds that show differential cytotoxicity against isogenic chicken DT40 cell lines with known DNA damage response pathways - Rad54/Ku70 mutant cell line (AID 743015). Note: nearly all actives have a fitted effect of over 60% in size. Note: potency is the fitted concentration of half-maximal effect.
A short description of assay [4]: qHTS assay to identify small molecule antagonists of the androgen receptor (AR) signaling pathway - cell viability counter screen (AID 743033; note: nearly all actives have a fitted effect of over 45% in size; note: potency is the fitted concentration of half-maximal effect).
The target in assay [5] is Androgen receptor (Homo sapiens) (UniProt P10275). Description: qHTS assay to identify small molecule antagonists of the androgen receptor (AR) signaling pathway (AID 743035; active = well fitted inhibition curve with a large enough effect in the signal ratio in the repeat runs, not every such curve was filed as active; the % refers to the signal ratio). In outline:
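Reporter HEK293 cells were exposed to compounds and R1881 overnight (16 h, 37C); beta-lactamase activity was then quantified by FRET fluorescence.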

Assay [6] has the same target. Description: qHTS assay to identify small molecule agonists of the androgen receptor (AR) signaling pathway (AID 743036; active = well fitted activation curve with a large enough effect in the signal ratio in the repeat runs, with a control signal flat, not every such curve was filed as active; the % refers to the signal ratio). In outline: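 AR-UAS-bla HEK293 cells, plated 4 h before dosing, were treated with compound for 16 h at 37C. beta-Lactamase reporter read after 2 h with LiveBLAzer B/G FRET substrate at room temperature.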
For assay [7] the target is unchanged. Description: qHTS assay to identify small molecule agonists of the androgen receptor (AR) signaling pathway using the MDA cell line (AID 743040; note: nearly all actives have a fitted effect of over 20% in size). In outline: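 Luciferase agonist assay: 16 h compound exposure at 37C without CO2 in MDA-kb2 AR-luc cells, whose MMTV promoter responds to both AR and GR. Luminescence measured after 30 min room-temperature incubation with ONE-Glo.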

Assay [8] in a line: qHTS assay to identify small molecule antagonists of the androgen receptor (AR) signaling pathway using the MDA cell line - cell viability counter screen (AID 743041; note: nearly all actives have a fitted effect of over 45% in size). Put shortly:
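Viability read by CellTiter-Fluor fluorescence in the same wells as the antagonist screen, added after 15.5 h of a 16 h, 37C exposure. Human breast carcinoma MDA-kb2 AR-luc cells, compounds co-dosed with agonist R1881.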

The target of assay [9] is Androgen receptor (Homo sapiens) (UniProt P10275). Nature of the assay: qHTS assay to identify small molecule antagonists of the androgen receptor (AR) signaling pathway using the MDA cell line (AID 743042; note: nearly all actives have a fitted effect of over 55% in size). In outline:
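Antagonist mode: compounds plus R1881 agonist added to MDA-kb2 AR-luc cells, incubated 16 h at 37C. Luciferase reporter luminescence quantified, with multiplexed CellTiter-Fluor readout for cell viability.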

“And” between values parts separate entries of the source, which are not always exact repeats. Equal values may be shown once. Records with an inconclusive call do not appear. The source holds several records for some structures; these can differ, active in one and inactive in another. The source made the active and inactive calls. Unless noted, calls come from the whole dose curve; as a rule, active = well fitted curve in the direction sought with a large enough effect in the repeat runs; inconclusive = weak or mixed curves; inactive = no such curve, though single readings can be large; an effect the other way counts as inactive or inconclusive.

Sequence of Androgen receptor (Homo sapiens) (P10275 whole entry, looked up): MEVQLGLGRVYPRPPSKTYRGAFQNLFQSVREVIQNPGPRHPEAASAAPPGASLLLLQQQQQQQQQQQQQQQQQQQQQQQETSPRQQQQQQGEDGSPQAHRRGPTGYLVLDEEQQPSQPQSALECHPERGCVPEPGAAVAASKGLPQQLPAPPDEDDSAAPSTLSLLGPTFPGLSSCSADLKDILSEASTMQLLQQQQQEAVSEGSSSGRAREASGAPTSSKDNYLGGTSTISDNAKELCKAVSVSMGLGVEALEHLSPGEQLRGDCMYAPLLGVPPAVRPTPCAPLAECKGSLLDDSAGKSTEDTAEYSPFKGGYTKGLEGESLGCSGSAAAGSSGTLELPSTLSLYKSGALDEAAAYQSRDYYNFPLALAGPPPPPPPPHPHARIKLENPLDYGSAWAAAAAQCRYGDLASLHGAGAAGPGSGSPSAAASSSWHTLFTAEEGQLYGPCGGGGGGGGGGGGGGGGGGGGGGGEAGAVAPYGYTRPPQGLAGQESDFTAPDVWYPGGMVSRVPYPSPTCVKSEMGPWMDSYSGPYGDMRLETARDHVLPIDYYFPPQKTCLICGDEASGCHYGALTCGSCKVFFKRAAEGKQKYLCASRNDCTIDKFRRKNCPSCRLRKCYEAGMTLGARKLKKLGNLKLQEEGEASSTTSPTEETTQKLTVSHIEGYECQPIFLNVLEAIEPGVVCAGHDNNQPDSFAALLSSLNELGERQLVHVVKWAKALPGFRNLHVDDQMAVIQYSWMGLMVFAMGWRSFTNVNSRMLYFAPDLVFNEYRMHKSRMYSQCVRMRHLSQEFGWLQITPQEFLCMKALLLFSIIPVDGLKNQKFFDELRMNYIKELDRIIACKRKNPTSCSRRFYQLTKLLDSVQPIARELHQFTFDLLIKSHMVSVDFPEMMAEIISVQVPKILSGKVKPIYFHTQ

For `CCOP(=S)(OCC)SCCl`, the Potency entry in [1], in assay [2], in assay [3], in assay [4], in [5] and in assay [8] was “inactive” in each case. In addition, in assay [9], the Potency entry was “inactive”. Besides, the compound was classed as inactive in [6] and in [7].
As to `COc1cccc(C=O)c1`, the Potency result in [1], in [2], in assay [3], in assay [4] and in [8] was “inactive” each time.
Turning to `CCOC(=O)COc1ccc(Cl)cc1Cl`, the Potency entry in assay [1], in assay [2], in [3] and in [4] was “inactive” each time.
Turning to `Cc1cc(OC(=O)N(C)C)nn1C(=O)N(C)C`, the Potency result in [2], in [3], in assay [4] and in [8] was “inactive” each time.
As to `Cn1c(CCCC(=O)O)nc2cc(N(CCCl)CCCl)ccc21`, the Potency result in [4] and in [8] was “inactive” throughout.
With `C/C(=N\NC(=O)Nc1cc(F)cc(F)c1)c1ncccc1C(=O)O`, the Potency result in [1], in [3], in [4] and in assay [8] was “inactive” throughout.
For `O=C(NC(O)C(Cl)(Cl)Cl)NC(O)C(Cl)(Cl)Cl` (centres undefined), the Potency result in assay [1], in assay [2], in [3], in assay [4] and in assay [8] was “inactive” in each case.
For the compound `CCCC(C)(COC(N)=O)COC(N)=O`, the Potency result in assay [1], in assay [3], in [4] and in [8] was “inactive” throughout.
In the case of `CNC(=O)NC(O)C(Cl)(Cl)Cl` (centres undefined), the Potency result in assay [2], in assay [3], in assay [4], in assay [5], in assay [8] and in [9] was “inactive” throughout. Further, the compound was classed as inactive in assay [6] and in assay [7].
Turning to `CCNc1nc(Cl)nc(NC(C)(C)C)n1`, the Potency entry in assay [1], in [4], in assay [8] and in assay [9] was “inactive” each time. Moreover, the compound was classed as inactive in assay [6] and in [7].
`CCOC(=O)CCl`: the Potency entry in [1], in [3], in assay [4] and in assay [8] was “inactive” in each case.
Turning to `CCOC(=O)Nc1cccc(OC(=O)Nc2ccccc2)c1`, the Potency entry in assay [3], in [4] and in [8] was “inactive” in each case.
`COC(=O)[C@@H](N)CCCN/C(N)=N/[N+](=O)[O-]`: the Potency entry in assay [1], in assay [2], in assay [3] and in [8] was “inactive” in each case.
As to `CN1COCN(Cc2cnc(Cl)s2)/C1=N\[N+](=O)[O-]`, the Potency entry in [1], in [3], in [4] and in [8] was “inactive” in each case.
For `C[C@]12C=CC(=O)C=C1CC[C@@H]1[C@@H]2CC[C@@]2(C)[C@H]1CC[C@]2(C)O`, the Potency was 11.9 µM (active) in assay [2] and 29.8 µM (active) in assay [3]. The Potency result in assay [4] and in [8] was “inactive” throughout.
For `CCCOC(=O)Cc1ccc(OCC(=O)N(CC)CC)c(OC)c1`, the Potency result in assay [3], in assay [4] and in assay [8] was “inactive” in each case.
`C#CCOC(=O)/C=C(C)/C=C/CC(C)CCCC(C)C` (centres undefined): the Potency result in [1], in assay [2], in assay [4] and in [8] was “inactive” each time.
`CC(C)c1ccc(O)cc1`: the Potency result in assay [1], in assay [2], in assay [4] and in [8] was “inactive” each time.
For `CC1=C2[C@H]3OC(=O)[C@@H](C)[C@@H]3CC[C@@]2(C)C=CC1=O`, the Potency entry in [1], in [3], in assay [4] and in assay [8] was “inactive” throughout.
On to `O=P(O)(O)CN(CP(=O)(O)O)CP(=O)(O)O`, for which the Potency entry in [2], in assay [3], in assay [4] and in [8] was “inactive” throughout.
As for `CCCCOC(C)=O`, the Potency entry in [1], in assay [3], in [4] and in assay [8] was “inactive” in each case.
As for `N=C(N)[Se]`, the Potency was 4.87 µM (active) in assay [1] and 2.44 µM (active) in assay [3]. In addition, the Potency result in assay [4] and in assay [8] was “inactive” throughout.
Turning to `CC[C@@H](CO)NC(=O)[C@@H]1C=C2c3cccc4[nH]cc(c34)C[C@H]2N(C)C1`, the Potency entry in assay [1], in assay [2], in [3] and in assay [8] was “inactive” each time. Besides, the outcome in [6] and in assay [7] was inactive.
With `CCOP(=S)(OCC)Oc1ccc(Cl)cc1Cl`, the Potency result in [2], in assay [3], in [4] and in assay [8] was “inactive” throughout.
With `O=C(O)CBr`, the Potency result in assay [1], in assay [3], in assay [4] and in assay [8] was “inactive” each time.
As to `COc1ccc2c(C(=O)c3ccc(Cl)cc3)c(C)n(CC(=O)O)c2c1`, the Potency entry in [3], in assay [4] and in [8] was “inactive” in each case.
In the case of `CC(C)(C)c1cc(O)ccc1O`, the Potency in [1] is 4.22 µM (active) and 7.7 µM (active); in assay [3] it was 6.68 µM (active) and 48.6 µM (active) and 12.2 µM (active); in [4], “inactive and 26.8 µM (active)”. In addition, the Potency entry in [8] is “inactive”.
As for `OCC(Cl)CCl` (centres undefined), the Potency result in assay [2], in assay [3], in [4] and in assay [8] was “inactive” in each case.
`O=C(NC(=O)c1c(F)cccc1F)Nc1cc(Cl)c(F)c(Cl)c1F`: the Potency in [1] was 8.42 µM (active). Also, the Potency entry in assay [4] and in assay [8] was “inactive” each time.
In the case of `NNCc1ccccc1`, the Potency result in assay [1], in assay [3], in [4] and in [8] was “inactive” throughout.
As to `COc1cc(CCN)cc(OC)c1OC`, the Potency entry in assay [1], in assay [2], in assay [3], in [4] and in assay [8] was “inactive” each time.
On to `Clc1ccc(C(Cl)(Cl)Cl)cn1`, for which the Potency entry in [1], in assay [3], in assay [4], in assay [5], in assay [8] and in [9] was “inactive” in each case. Moreover, the compound was classed as inactive in assay [6] and in assay [7].
As to `CON(C)C(=O)Nc1ccc(Br)c(Cl)c1`, the Potency in assay [2] was 61.1 µM (active). The Potency result in assay [4] and in [8] was “inactive” each time.
As to `c1cncc([C@@H]2CCCCN2)c1`, the Potency result in assay [1], in [3], in assay [4] and in [8] was “inactive” in each case.
On to `C=CCc1cc(OC)c2c(c1)OCO2`, for which the Potency result in [2], in assay [3], in assay [4] and in assay [8] was “inactive” each time.
Take `ClCOCCl`: the Potency entry in [2], in [3], in assay [4] and in [8] was “inactive” in each case.
Take `O=C(O)c1c(Cl)ccc2cc(Cl)cnc12`: the Potency result in assay [1], in assay [3], in assay [4] and in assay [8] was “inactive” throughout.
Consider `ClC1=C(Cl)C2(Cl)C(CBr)CC1(Cl)C2(Cl)Cl` (centres undefined), for which the Potency in [3] was 30.6 µM (active). In addition, the Potency entry in assay [4] and in [8] was “inactive” each time.
Take `C=CCN1CC[C@]23CCCC[C@H]2[C@H]1Cc1ccc(O)cc13`: the Potency in [1] was 21.1 µM (active). The Potency entry in [3] and in assay [4] was “inactive” in each case.
`CC[C@@H](CO)NC(=O)[C@@H]1C=C2c3cccc4c3c(cn4C)C[C@H]2N(C)C1`: in assay [1], the Potency is 13.3 µM (active). For the same compound, the Potency result in assay [4] and in assay [8] was “inactive” throughout.
Regarding `O=C/C=C/c1ccco1`, the Potency result in assay [3], in [4], in assay [5], in [8] and in assay [9] was “inactive” throughout. In addition, the compound was classed as inactive in assay [6] and in assay [7].
As for `CCC1(CC)C(=O)C=CNC1=O`, the Potency result in [2], in assay [3] and in [4] was “inactive” each time.
Consider `C=C1CC[C@@]2(O)[C@H]3Cc4ccc(O)c5c4[C@@]2(CCN3CC2CC2)[C@H]1O5`, for which the Potency entry in assay [1], in assay [3], in [4] and in assay [8] was “inactive” each time.
